# Screens as filed in PubChem BioAssay.
# A selection: hits, their analogues and other compounds. The true share with any hit is near 0.9%.
# Six1-Eya2 blk – qHTS Assay for Inhibitors of the Six1/Eya2 Interaction; 360,000 tested, 0.56% active; AlphaScreen GST-Six1/His-Eya2 binding, biochemical; active compounds read low; activity change, % (concentration not given with the values); Homeobox protein SIX1 (Homo sapiens) + Protein phosphatase EYA2 (Homo sapiens), …; in the data active = activity change below about -65%; inconclusive = mostly about -30% to -63%
#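 GST-Six1 + His-Eya2 (5X stock: 250/500 nM); Tris pH 8.0, 300 mM NaCl, 0.05% BSA, 0.02% Tween 20; GSH donor/Ni acceptor beads; 1 h 37 °C dark; AlphaScreen readout.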
# L3MBTL1 inh-1 – qHTS Assay for the Inhibitors of L3MBTL1; Lethal(3)malignant brain tumor-like protein 1 (Homo sapiens), Q9Y468; AlphaScreen L3MBTL1–H3K9me1 peptide binding; Potency, µM (titrated, usually from 57.1 µM), hits mostly inhibitors; 230,000 tested, 0.66% active; AID 485360, 2010; note: nearly all actives have a fitted effect of over 60% in size
# Target sequence (Q9Y468 whole entry, looked up): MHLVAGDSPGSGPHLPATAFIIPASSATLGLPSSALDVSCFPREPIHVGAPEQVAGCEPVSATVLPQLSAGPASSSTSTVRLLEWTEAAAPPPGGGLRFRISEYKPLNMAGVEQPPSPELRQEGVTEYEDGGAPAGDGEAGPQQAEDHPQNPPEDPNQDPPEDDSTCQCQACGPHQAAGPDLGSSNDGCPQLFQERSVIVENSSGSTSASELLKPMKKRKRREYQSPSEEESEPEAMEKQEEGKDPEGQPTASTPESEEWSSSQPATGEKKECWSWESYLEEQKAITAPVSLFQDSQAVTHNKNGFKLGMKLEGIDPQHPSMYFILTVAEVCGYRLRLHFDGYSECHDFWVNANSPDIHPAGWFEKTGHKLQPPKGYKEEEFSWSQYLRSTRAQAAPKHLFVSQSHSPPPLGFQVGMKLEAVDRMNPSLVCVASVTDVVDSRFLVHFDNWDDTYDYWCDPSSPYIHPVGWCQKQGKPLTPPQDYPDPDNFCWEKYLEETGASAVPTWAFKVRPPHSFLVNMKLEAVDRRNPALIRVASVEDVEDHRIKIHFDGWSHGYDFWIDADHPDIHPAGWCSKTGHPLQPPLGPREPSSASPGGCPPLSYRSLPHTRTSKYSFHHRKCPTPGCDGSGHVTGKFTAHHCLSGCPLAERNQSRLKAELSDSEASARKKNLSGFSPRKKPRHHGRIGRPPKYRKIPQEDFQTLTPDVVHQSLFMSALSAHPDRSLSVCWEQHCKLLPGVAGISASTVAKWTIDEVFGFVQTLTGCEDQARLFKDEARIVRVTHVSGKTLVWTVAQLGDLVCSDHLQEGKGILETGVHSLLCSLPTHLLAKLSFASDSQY
#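 Read-out is AlphaScreen signal from streptavidin donor and nickel chelate acceptor beads (10 ug/mL final each) bridging L3MBTL1 (50 nM) and biotinylated K9-monomethylated H3(1-15) peptide (75 nM), after 30 min compound exposure at room temperature.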
# B2AR arrestin – qHTS assay of beta-arrestin-biased ligands of beta2-adrenergic receptor. Potency, µM (series often up to 46.1 µM), actives largely listed as activators. beta-arrestin recruitment to beta2AR, cell-based reporter. Beta-2 adrenergic receptor (Homo sapiens), P07550. 330,000 tested, 0.02% active; note: nearly all actives have a fitted effect of over 65% in size
# Eya2 inh – qHTS Assay for Inhibitors of the Phosphatase Activity of Eya2; 330,000 tested, 0.006% active; Potency, µM (top dose mostly 76.9 µM), most hits filed as inhibitors; Protein phosphatase EYA2 (Homo sapiens), O00167; recombinant Eya2, OMFP fluorescence dephosphorylation (OMFP is methylfluorescein phosphate)
#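 Eya2 (0.2 uM) preincubated 10 min at ambient with compound, then OMFP substrate added at 50 uM; 10 min reaction in 50 mM HEPES pH 7.5, 50 mM NaCl, 5 uM MgCl2, 0.05% BSA, 1 mM DTT. Fluorescence read at Ex 485/Em 525 nm.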
# CtBP-E1A blk – qHTS Assay for Inhibitors of the CtBP/E1A Interaction; CtBP / adenovirus E1A interaction (AlphaScreen); AlphaScreen GST-E1A/His-CtBP binding, 1536-well; active compounds read low; activity change, % (no concentration beside the values); 340,000 tested, 0.49% active; AID 651724, 2012; in the data active = activity change below about -65%; inconclusive = mostly about -30% to -63%
#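 Steps: dispense buffer (Tris pH 8.0, NaCl 300 mM, TCEP 1 mM, BSA, Tween 20); add 5X protein mix (GST-E1A, His-CtBP, 125 nM each); pin 23 nL compound; 2 h at 37 °C, dark; add 5X beads (50 ug/mL); 1 h; read.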
# L3MBTL1 inh-2 – qHTS Assay for the Inhibitors of L3MBTL1: Hit Validation. shares compounds with L3MBTL1 inh-1. L3MBTL1 methyl-lysine binding inhibition, biochemical qHTS. Potency, µM, hits mostly inhibitors. 500 tested, 91% active; note: nearly all actives have a fitted effect of over 70% in size
# AlphaScreen ctr2 – qHTS Assay for the Inhibitors of L3MBTL1: Hit Validationin AlphaScreen Counterscreen | shares compounds with L3MBTL1 inh-1 | AlphaScreen counterscreen, signal inhibition | Potency, µM (highest dose often 57.1 µM), most hits filed as inhibitors | 500 tested, under 10 active | AID 602224, 2012
# Numbers stand for hits; . = inactive; ? = inconclusive; / = no result given; [ ] = another dose, or the depositor's remark. Unless noted, calls come from the whole dose curve; as a rule, active = well fitted curve in the direction sought with a large enough effect; inconclusive = small, poorly fitted or top-dose-only effect, or another doubt; inactive = no such curve, though single readings can be large; an effect the other way counts as inactive or inconclusive.
SMILES,Six1-Eya2 blk,L3MBTL1 inh-1,B2AR arrestin,Eya2 inh,CtBP-E1A blk,L3MBTL1 inh-2,AlphaScreen ctr2
CC1CCC2(CC1)NC(=O)N(CC(=O)Nc1sc3c(c1C(N)=O)CCC3)C2=O (stereo unspecified),.,28.2µM,.,.,.,3.77,.
COc1ccc2c(CC(=O)NCc3ccc4c(c3)OCO4)coc2c1,.,25.1µM,.,.,.,26.7,.
c1ccc2c(c1)OCC(c1nn3c(Cn4nnc5ccccc54)nnc3s1)O2 (stereo unspecified),.,35µM,.,.,.,?,.
COc1ccc(Br)cc1CN(C)C(=O)c1ccccc1SCC(=O)N1CCCC1,.,/,/,/,.,/,/
COc1ccc(Cl)cc1NC(=O)CN(C)CC(=O)Nc1c(C)n(C)n(-c2ccccc2)c1=O,.,.,.,.,.,/,/
O=C(CNC(=O)c1nn(Cc2ccccc2)c(=O)c2ccccc12)Nc1ccc(F)c(F)c1F,.,.,.,.,.,/,/
Cc1ccc(NC(=O)CN2C(=O)NC3(CCCC3)C2=O)c(Cl)c1,.,/,.,.,.,/,/
CCNc1nc(NCC)n2c(SCC(=O)c3ccccc3Cl)nnc2n1,.,/,.,?,.,/,/
Cc1ccnc(NS(=O)(=O)c2ccc(NC(=O)Cc3cccs3)cc2)n1,.,31.6µM,.,.,.,2.67,.
Cc1ccc(O)c(CNc2cccc3cccnc23)c1,.,.,.,.,?,/,/
NC(=O)c1c(NC(=O)CN2CCN(S(=O)(=O)c3ccccc3)CC2)sc2c1CCC2,.,?,.,.,.,/,/
O=C(CSc1nc(=O)n2cc(Cl)ccc2n1)Nc1cccc2ccccc12,.,25.1µM,.,.,.,?,.
COc1ccc(CCNC(=O)Cn2nc(C)c3c(C)n(-c4ccc(C)cc4)nc3c2=O)c(OC)c1,/,.,.,.,/,/,/
Cc1cccc(NCc2ccc(O)c3ncccc23)c1C,-73.7,25.1µM,.,.,-89.3,9.47,.
O=C1CCCC(O)=C1Sc1ccccc1C(=O)O,.,15.8µM,.,.,/,2.38,?
CN(CC(=O)Nc1ccc(F)cc1)C(=O)c1cc(-c2ccco2)nc2ccccc12,.,17.8µM,.,.,.,11.9,.
Cn1c2cc(B(O)O)sc2c2cnn(Cc3c(F)cccc3Cl)c(=O)c21,/,.,.,.,/,/,/
CC(C)S(=O)(=O)C1=NSC2=NC(=O)/C(=C\c3ccc(-c4cccc(C(=O)O)c4)o3)C(=N)N21,?,12.6µM,.,.,/,3.77,.
Cc1cc(C)n2c(NC3CCCC3)c(-c3cc4ccccc4o3)nc2n1,.,/,/,/,.,/,/
Cc1ccc(-c2cc(-c3ccco3)c(C#N)c(=O)[nH]2)cc1,.,28.2µM,.,.,.,21.2,.
CCCCn1nc(C(=O)N(CC(C)C)c2c(N)n(CCCC)c(=O)[nH]c2=O)c2ccccc2c1=O,.,.,.,.,.,/,/
O=C(N/N=C/c1cc([N+](=O)[O-])ccc1O)c1cccc(NC(=O)c2cccc(Cl)c2)c1,.,/,.,.,.,/,/
c1coc(-c2cnc3ccccc3n2)c1,.,/,/,/,.,/,/
O=C(Oc1c(CN2CCOCC2)cc(Cl)c2cccnc12)c1ccccc1Br,-94.0,31.6µM,?,.,-68.9,23.8,.
Cc1ccc(-c2nc3cnccn3c2Nc2ccc3c(c2)OCO3)o1,.,.,.,.,.,/,/
SMILES,Six1-Eya2 blk,L3MBTL1 inh-1,B2AR arrestin,Eya2 inh,CtBP-E1A blk,L3MBTL1 inh-2,AlphaScreen ctr2
O=C(c1ccccc1)c1ccc2nc(-c3ccco3)c(-c3ccco3)nc2c1,?,7.94µM,.,.,.,7.52,.
CCOC(=O)C1=C(COC(=O)/C=C/c2ccco2)NC(=O)NC1C (stereo unspecified),.,7.94µM,.,.,.,8.44,.
C[C@H]1CN([C@@H](C)CO)C(=O)c2cc(Br)cnc2O[C@H]1CN(C)C(=O)c1ccccn1,.,/,/,/,.,/,/
COc1cc2ncc(C(=O)c3ccccc3)c(N3CCN(Cc4ccccc4)CC3)c2cc1OC,?,.,.,.,?,/,/
CSc1cc(SC)ncn1,.,/,/,/,.,/,/
COC(=O)c1c(C(=O)OC)c2ccccn2c1C(=O)c1ccccc1,.,.,.,.,.,/,/
Cc1ccc(S(=O)(=O)Cc2ccc(C(=O)N3CCN(Cc4ccccc4)CC3)o2)cc1,/,31.6µM,.,.,/,15,.
N=C(N)c1ccc(N)cc1,.,.,.,.,.,/,/
CCC(C(=O)OCC(=O)NC1CCS(=O)(=O)C1)c1ccccc1 (stereo unspecified),.,.,.,.,.,/,/
COc1ccc(N2Cc3cccc(C(=O)N4CCN(C(=O)c5ccco5)CC4)c3C2=O)cc1,.,28.2µM,.,.,.,2.67,.
Cc1cc(/C=C(/C#N)c2nc3ccccc3[nH]2)c(C)n1-c1cc(C(=O)O)cc(C(=O)O)c1,-69.2,3.55µM,.,.,-65.6,1.5,.
CC(=O)NC(c1ccc(C(C)C)cc1)c1ccc2cccnc2c1O (stereo unspecified),?,.,.,.,?,/,/
CCCN(C(=O)c1cc2c(s1)CCC2)c1c(N)n(Cc2ccccc2)c(=O)[nH]c1=O,.,17.8µM,.,.,.,5.32,.
CN(C)c1ccc(C=c2c3ccccc3n3c2cc(-c2ccccc2)[n+]3C)cc1,?,/,/,/,.,/,/
O=c1c2ccccc2nc2n1CCC2,.,28.2µM,.,.,.,23.8,?
O=C1CC(c2ccco2)CC(O)=C1C=Nc1cc(Cl)ccc1Cl (stereo unspecified),.,35.5µM,.,.,.,23.8,.
CCCCN(C(=O)c1cccc(-n2cccc2)c1)c1c(N)n(CCC)c(=O)[nH]c1=O,.,14.1µM,.,.,.,9.47,.
OC(c1ccccn1)(c1ccccn1)c1ccccn1,-85.1,15.8µM,.,.,.,21.2,.
CC(C)(CNC(=O)c1cccc(F)c1)CNC(=O)c1cccc(F)c1,.,/,/,/,/,/,/
CCOC(=O)C1CCN(C(=O)Nc2ccc3c(c2)nc(C)n3C)CC1,.,/,.,.,.,/,/
COc1ccc(OC)c(N2C(=O)[C@@H]3C(c4ccccc4Cl)=NO[C@@H]3C2=O)c1,.,3.5µM,.,.,.,3,.
N#Cc1c(-c2ccco2)cc(-c2ccccc2)[nH]c1=O,.,/,.,.,.,/,/
CCCCN1Cc2c(nc3cc(-c4ccco4)[nH]n3c2=O)C1=O,.,28.2µM,.,.,.,26.7,.
O=C(NCCS(=O)(=O)N1CCCCCC1)c1ccccc1,.,.,.,.,.,/,/
COC(=O)c1ccccc1NC(=O)CSc1nc(N)cc(=O)[nH]1,.,25µM,.,.,.,11,?
CCOC(=O)C1(C(=O)OCC)C(C(=O)c2ccccc2)C1c1ccccc1 (stereo unspecified),.,/,/,/,.,/,/
